Our source for the Potency, outcome and max response values is PubChem BioAssay (NCATS).

Experiment [1] in a line: P-glycoprotein substrates identified in KB-8-5-11 adenocarcinoma cell line, qHTS therapeutic library screen (AID 1346987). Also: potency is read from the fitted curve at half-maximal effect; nearly all actives have a fitted effect of over 65% in size. An outline of the steps: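 Compounds are pinned in dose-response onto KB-8-5-11 cells (500 cells/well, colchicine-free medium) and left 72 h at 37 degree C. CellTiter-Glo luminescence then yields AC50 values.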
In general terms: In qHTS, concentration-response curves come from the screen itself.

Experiment [2] has as its system Zika virus NS2B-NS3 protease (linked construct). The experiment in a line: Primary screen NINDS Rhodamine qHTS for Zika virus inhibitors (AID 1347160). Also: % is scaled to controls: 0 for no effect and ±100 for the full control effect; nearly all actives have a fitted effect of over 55% in size. An outline of the steps: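 Enzyme (25 nM, linked NS2B-NS3) was preincubated 15 min with compound in 10 mM Tris-HCl pH 8.0, 0.01% Tween 20. Rhodamine110 substrate (1.5 microM) was then added and fluorescence read at start and after 15 min.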

The target of experiment [3] is Calcium and integrin-binding protein 1 (Homo sapiens) (UniProt Q99828). The experiment in a line: Primary qHTS for Identification of Calcium Integrin Binding Protein 1 (CIB1) Competitor (AID 1508620).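 Also: GST tagged CIB1 binding a fluorescein labelled alphaIIb integrin peptide tracer; top concentration of the series differs between compounds; % is scaled to controls: 0 for no effect and ±100 for the full control effect.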 An outline of the steps:
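Fluorescence polarization competition: GST-tagged CIB1 (1 uM final) preincubated with compound 15 min at room temperature, then FITC-labelled alphaIIb peptide (100 nM final) added. After 15 min at room temperature, polarization read at Ex 480/Em 540.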

Experiment [4] can be described thus: Primary qHTS for inhibitors of nuclear receptor binding SET domain protein 2 (NSD2) in an isogenic RCH-ACV NSD2 p.E1099K mutant (9B) (AID 1645876). Also: potency is read from the fitted curve at half-maximal effect; nearly all actives have a fitted effect of over 70% in size.
The nature of experiment [5]: Primary qHTS for inhibitors of nuclear receptor binding SET domain protein 2 (NSD2) in an RCH-ACV wild type WT cells (2C) (AID 1645877). Also: potency is read from the fitted curve at half-maximal effect; nearly all actives have a fitted effect of over 70% in size.
The target of experiment [6] is Phospholipid hydroperoxide glutathione peroxidase GPX4 (Homo sapiens) (UniProt P36969). As to the kind of experiment: Primary qHTS Assay for Inhibitors of Recombinant Selenoprotein Glutathione Peroxidase 4 (GPX4) (AID 1845192). Also: % is scaled to controls: 0 for no effect and ±100 for the full control effect; nearly all actives have a fitted effect of over 65% in size. An outline of the steps:
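Steps: GPX4 plus compound, 30 min RT; add GR/GSH/NADPH master mix; start with cumene hydroperoxide; read 340/450 nm fluorescence at 0 and 15 min. Finals were 200 nM GPX4, 1 mM GSH, 0.5 mM CHP, 0.5 mM NADPH, 100 nM GR.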

The target of experiment [7] is Luciferin 4-monooxygenase (Photinus pyralis) (UniProt P08659). The experiment in a line: Primary firefly luciferase (FLuc) qHTS assay for identification of artifact compounds. (AID 1845220). Also: nearly all actives have a fitted effect of over 60% in size. As to conditions: outcome: dose series up to 54.1 µM unless noted. An outline of the steps:
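Enzymatic FLuc inhibition assay: compounds pre-exposed to luciferin/ATP (10 uM each) for 15 min, then purified P. pyralis enzyme at 10 nM added. Read-out: luminescence at 5 min.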

Experiment [8] in a line: Primary fluorescence-based thiol-reactive (MSTI) qHTS assay for identification of artifact compounds. (AID 1845221).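 Also: thiol-reactive compounds lower the probe fluorescence signal; nearly all actives have a fitted effect of over 65% in size.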 Put shortly:
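Curve-fitted percent inhibition (4-parameter Hill) derived from fluorescence, Ex 525/Em 598 nm, scaled with Acetyl-MSTI and MSTI; 1 h incubation at room temperature.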

Experiment [9] concerns Nanoluciferase (engineered Oplophorus gracilirostris luciferase). The experiment in a line: Primary Nanoluciferase (NLuc) qHTS assay for identification of artifact compounds. (AID 1845222).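 Also: NLuc secreted into diluted conditioned medium of S16 cells; 0% = DMSO and -100% = no enzyme.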 An outline of the steps: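 S16 cell supernatant NLuc, 1:55; cpds qHTS; 15 min RT dark; Nano-Glo substrate 1:100, 5 min; luminescence; Hill fit of % inhibition.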
Experiment [10] can be described thus: Primary redox qHTS assay for identification of artifact compounds. (AID 1845223).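 Also: 0% = DMSO and 100% = reference compound.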 Put shortly: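 Redox-cycling detection via DTT (250 uM final) oxidation coupled to Amplex Red (25 uM)/HRP (250 mU/mL) in HBSS. 15 min preincubation plus 30 min after DTT, room temperature. Ex/Em 525/598 nm; 4-parameter Hill fit against DMSO and 10 uM DA3003.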
Experiment [11] concerns HEK293. The experiment in a line: Cytotoxic Profiling of Annotated Libraries Using Quantitative High-Throughput Screening (AID 1296008). Also: nearly all actives have a fitted effect of over 60% in size. Also: potency is read from the fitted curve at half-maximal effect. As to max response: % is scaled to controls: 0 for no effect and ±100 for the full control effect. As to conditions: Five cell lines viability, CellTiter-Glo ATP luminescence, 48-72 h; max response: stronger effect = lower value. An outline of the steps: (§1)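 Cells exposed to compounds for 48 or 72 hr at 37 degrees Celsius. Viability read as ATP-coupled luminescence with CellTiter-Glo after 10 min at room temperature.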

Experiment [12] has as its system C33A. The experiment in a line: Primary qHTS to identify gynecologic anti-cancer compounds using libraries of approved drugs and bioactive compounds (AID 1345084). Also: nearly all actives have a fitted effect of over 55% in size. Also: potency is read from the fitted curve at half-maximal effect. The settings on record: Gynecologic cancer cell panel viability, ATPlite luminescence, 48 h; series mostly up to 57.5 µM. Put shortly:
(§2)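 Cytotoxicity screen measuring ATP content by luciferase luminescence. Each compound is applied at five concentrations for 48 h at 37 C with 5% CO2.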

Experiment [13] has as its system Hek293T. The experiment is described as above. As to conditions: Gynecologic cancer cell panel viability, ATPlite luminescence, 48 h, control line for the selectivity index; series mostly up to 57.5 µM. Put shortly: as §2
(In general: Cellular ATP, detected with luciferase, serves as a proxy for viable cell number.)

For experiment [14], the system named is JEG-3. Described as above. As to conditions: Gynecologic cancer cell panel viability, ATPlite luminescence, 48 h; series mostly up to 57.5 µM. An outline of the steps: as §2
The subject of experiment [15] is OV90. The description is as above. As to conditions: Gynecologic cancer cell panel viability, ATPlite luminescence, 48 h; series mostly up to 57.5 µM. Put shortly: as §2
Experiment [16] deals with PA-1. The description is as above. As to conditions: Gynecologic cancer cell panel viability, ATPlite luminescence, 48 h; series mostly up to 57.5 µM. An outline of the steps: as §2
Experiment [17] concerns the target Cytochrome P450 2D6 (Homo sapiens) (UniProt P10635). The experiment in a line: Cytochrome P450 family 2 subfamily D member 6 (CYP2D6) small molecule antagonists: luciferase biochemical (cell-free) qHTS assay (AID 1645840; active = well fitted curve in the direction sought with a large enough effect in the repeat runs; an effect the other way counts as inactive or inconclusive; also: potency is read from the fitted curve at half-maximal effect; nearly all actives have a fitted effect of over 55% in size). Put shortly: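 P450-Glo CYP2D6 system: proluciferin substrate converted by enzyme to luciferin, read by luminescence proportional to activity. Enzyme-substrate mix with compound 10 min at room temperature, then NADPH regeneration 1 h before detection reagent.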

Experiment [18] has as its target Cytochrome P450 2C9 (Homo sapiens) (UniProt P11712). As to the kind of experiment: Cytochrome P450 family 2 subfamily C member 9 (CYP2C9) small molecule antagonists: luciferase biochemical (cell-free) qHTS assay (AID 1645842; active = well fitted curve in the direction sought with a large enough effect in the repeat runs; an effect the other way counts as inactive or inconclusive). An outline of the steps:
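P450-Glo CYP2C9 system: proluciferin substrate with enzyme in mix containing 0.4% BSA, 10 min at room temperature, then NADPH regeneration solution added and incubated 1 h at 37C. Detection reagent stopped reaction; luminescence read after 20 min as RLU.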

Experiment [19] deals with Glutathione peroxidase 1 (Homo sapiens) (UniProt P07203). As to the kind of experiment: Primary qHTS Assay for Inhibitors of Recombinant Selenoprotein Glutathione Peroxidase 1 (GPX1) (AID 1845191). Also: % is scaled to controls: 0 for no effect and ±100 for the full control effect; nearly all actives have a fitted effect of over 65% in size. An outline of the steps: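 GR-coupled readout: NADPH consumption tracked by fluorescence, ex 340/em 450 nm, at t=0 and after 15 min at RT. Final mix 10 nM GPX1, 1 mM GSH, 0.5 mM CHP, 0.5 mM NADPH, 100 nM GR, 0.01% BSA, following 30 min enzyme–compound preincubation.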
Glutathione peroxidase 1 (Homo sapiens), sequence (P07203 whole entry, looked up): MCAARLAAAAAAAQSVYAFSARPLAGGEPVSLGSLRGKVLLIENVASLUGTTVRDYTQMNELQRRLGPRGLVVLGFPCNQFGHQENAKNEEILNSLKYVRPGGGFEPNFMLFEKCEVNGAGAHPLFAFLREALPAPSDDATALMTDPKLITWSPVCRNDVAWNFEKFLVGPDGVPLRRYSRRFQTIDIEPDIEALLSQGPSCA

Experiment [20] deals with HaCat. As to the kind of experiment: Cytotoxic Profiling of Annotated Libraries Using Quantitative High-Throughput Screening (AID 1296008). Also: nearly all actives have a fitted effect of over 60% in size. Also: potency is read from the fitted curve at half-maximal effect. As to max response: % is scaled to controls: 0 for no effect and ±100 for the full control effect. As to conditions: Five cell lines viability, CellTiter-Glo ATP luminescence, 48-72 h; max response: stronger effect = lower value. Put shortly: as §1
The test system of experiment [21] is KB-3-1. The description is as above. The settings on record: Five cell lines viability, CellTiter-Glo ATP luminescence, 48-72 h; max response: stronger effect = lower value. Put shortly:
as §1

The test system of experiment [22] is CAOV3. As to the kind of experiment: Primary qHTS to identify gynecologic anti-cancer compounds using libraries of approved drugs and bioactive compounds (AID 1345084). Also: nearly all actives have a fitted effect of over 55% in size. Also: potency is read from the fitted curve at half-maximal effect. As to conditions: Gynecologic cancer cell panel viability, ATPlite luminescence, 48 h; series mostly up to 57.5 µM. Put shortly:
as §2

In experiment [23] the test system is Es-2. Described as above. As to conditions: Gynecologic cancer cell panel viability, ATPlite luminescence, 48 h; series mostly up to 57.5 µM. Put shortly: as §2
Experiment [24] concerns HeLa. The description is as above. The settings on record: Gynecologic cancer cell panel viability, ATPlite luminescence, 48 h; series mostly up to 57.5 µM. An outline of the steps: as §2
The test system of experiment [25] is SKOV3. The experiment is described as above. As to conditions: Gynecologic cancer cell panel viability, ATPlite luminescence, 48 h; series mostly up to 57.5 µM. Put shortly: as §2
The subject of experiment [26] is Tov-21-G. The experiment is described as above. As to conditions: Gynecologic cancer cell panel viability, ATPlite luminescence, 48 h; series mostly up to 57.5 µM. An outline of the steps: as §2
Experiment [27] relates to Tov112D. The experiment is described as above. As to conditions: Gynecologic cancer cell panel viability, ATPlite luminescence, 48 h; series mostly up to 57.5 µM. An outline of the steps:
as §2

Each structure is given as a SMILES string. Unmarked numbers belong to inactive results. Inconclusive results are not listed. Calls of active or inactive are those of the source. Unless noted, calls follow the shape of the dose curve; as a rule, active = well fitted curve in the direction sought with a large enough effect; inconclusive = small, poorly fitted or top-dose-only effect, or another doubt; inactive = no such curve, though single readings can be large; an effect the other way counts as inactive or inconclusive.

Phospholipid hydroperoxide glutathione peroxidase GPX4 (Homo sapiens), sequence (P36969 whole entry, looked up): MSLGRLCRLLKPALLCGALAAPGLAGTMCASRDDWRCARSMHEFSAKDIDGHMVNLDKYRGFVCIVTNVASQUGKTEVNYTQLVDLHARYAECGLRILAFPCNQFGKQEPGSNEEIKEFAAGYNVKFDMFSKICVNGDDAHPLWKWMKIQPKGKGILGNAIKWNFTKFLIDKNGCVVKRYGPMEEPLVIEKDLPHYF
Calcium and integrin-binding protein 1 (Homo sapiens), sequence (Q99828 whole entry, looked up): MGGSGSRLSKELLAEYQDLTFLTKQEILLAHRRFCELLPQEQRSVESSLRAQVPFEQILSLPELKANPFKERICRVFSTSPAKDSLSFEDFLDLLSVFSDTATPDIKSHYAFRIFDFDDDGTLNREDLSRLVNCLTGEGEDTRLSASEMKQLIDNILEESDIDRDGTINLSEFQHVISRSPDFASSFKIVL
Cytochrome P450 2C9 (Homo sapiens), sequence (P11712 whole entry, looked up): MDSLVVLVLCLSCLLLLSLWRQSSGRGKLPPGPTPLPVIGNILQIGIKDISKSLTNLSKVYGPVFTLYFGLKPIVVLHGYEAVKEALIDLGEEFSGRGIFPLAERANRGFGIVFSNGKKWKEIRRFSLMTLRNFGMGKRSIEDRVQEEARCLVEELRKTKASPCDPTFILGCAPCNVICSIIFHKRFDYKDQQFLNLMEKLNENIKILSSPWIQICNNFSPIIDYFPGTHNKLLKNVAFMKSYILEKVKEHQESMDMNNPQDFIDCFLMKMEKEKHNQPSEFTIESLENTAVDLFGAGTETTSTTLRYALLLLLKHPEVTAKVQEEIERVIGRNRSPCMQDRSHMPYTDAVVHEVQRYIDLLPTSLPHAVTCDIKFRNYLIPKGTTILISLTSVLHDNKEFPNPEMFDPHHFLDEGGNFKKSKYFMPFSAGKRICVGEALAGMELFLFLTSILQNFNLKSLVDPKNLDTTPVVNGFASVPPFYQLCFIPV
Cytochrome P450 2D6 (Homo sapiens), sequence (P10635 whole entry, looked up): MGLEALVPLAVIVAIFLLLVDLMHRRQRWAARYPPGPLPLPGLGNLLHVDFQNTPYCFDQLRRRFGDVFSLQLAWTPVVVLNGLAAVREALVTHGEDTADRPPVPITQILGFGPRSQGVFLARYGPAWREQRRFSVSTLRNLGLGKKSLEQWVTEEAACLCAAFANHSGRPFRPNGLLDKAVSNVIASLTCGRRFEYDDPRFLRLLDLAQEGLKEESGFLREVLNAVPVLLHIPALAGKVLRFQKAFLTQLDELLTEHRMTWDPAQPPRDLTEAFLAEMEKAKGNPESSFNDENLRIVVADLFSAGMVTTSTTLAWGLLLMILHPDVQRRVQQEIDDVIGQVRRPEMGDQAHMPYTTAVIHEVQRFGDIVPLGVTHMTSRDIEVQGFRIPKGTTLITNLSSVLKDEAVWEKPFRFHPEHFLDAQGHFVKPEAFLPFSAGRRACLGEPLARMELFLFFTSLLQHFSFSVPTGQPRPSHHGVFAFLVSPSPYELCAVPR

For `Cc1sc2c(c1C)C(c1ccc(Cl)cc1)=NC(CC(=O)OC(C)(C)C)c1nnc(C)n1-2` (configuration not stated), the Potency in experiment [1] is 1.16 µM (active); in experiment [4] it was 183 nM (active); in experiment [5], 129 nM (active); in experiment [11], 651 nM (active); in experiment [16], 2 µM (active). Further, the Potency result in [2], in experiment [3], in experiment [6], in experiment [8], in experiment [9] and in experiment [10] was “inactive” each time. The Potency result in experiment [12], in experiment [13], in [14] and in experiment [15] was “inactive” each time. For the same compound, in experiment [7], the call was inactive.
For `OC(CNc1ccccc1)Cn1c2ccc(Br)cc2c2cc(Br)ccc21` (configuration not stated), the Potency entry in experiment [3], in [19], in experiment [6], in experiment [9], in experiment [10] and in experiment [12] was “inactive” each time. Besides, the Potency entry in [22], in experiment [23], in experiment [24], in experiment [13], in experiment [14] and in [15] was “inactive” throughout. In addition, the Potency result in experiment [16], in experiment [25], in experiment [26] and in experiment [27] was “inactive” throughout. The Potency was 16.9 µM (active) in [17] and 5.35 µM (active) in [18]. Besides, the outcome in [7] was inactive. Besides, the figures for the max response in experiment [20] and in experiment [21] were -16% and -15.3%, respectively.
